Measurements: the antibiotic and cytotoxicity screens of Wong et al. (2023)
Hit rate of the full screen: of about 39,000 compounds, about 1,500 (3.8%) were called active. Many of the other results were omitted from the sample, so actives are more common in it than they were.

Each molecule was assayed on HSkMC (human skeletal muscle cells) (assay: cytotoxicity call (relative viability < 0.9)). Details: 10 µM.

| Structure (SMILES) | cytotoxicity call |
| --- | --- |
| Cc1ccc(S(=O)(=O)Nc2cccc3c2O[C@H](CN(C)CC2CC2)[C@H](C)CN([C@@H](C)CO)C3=O)cc1 | inactive |
| Cc1ccc(S(=O)(=O)Nc2ccc3c(c2)CC(=O)N([C@H](C)CO)C[C@H](C)[C@H](CN(C)C(=O)Nc2cccc4ccccc24)O3)cc1 | inactive |
| COC[C@H](NC(=O)c1cnc(C)s1)C(=O)N[C@@H](COC)C(=O)N[C@@H](Cc1ccccc1)C(=O)[C@@]1(C)CO1 | active |
| CCCCCCCCCCCCCCCCCCCC(=O)N[C@H]1CC[C@@]2(C)[C@@H](C1)C[C@@H](O)[C@@H]1[C@@H]2C[C@H](O)[C@]2(C)[C@@H]([C@H](C)CCC(=O)O)CC[C@@H]12 | active |
| COc1ccc(S(=O)(=O)Nc2ccc3c(c2)C(=O)N([C@@H](C)CO)C[C@@H](C)[C@@H](CN(C)Cc2ccncc2)O3)cc1 | inactive |
| C=CCC[C@@H](Cc1ccc(F)cc1)C(=O)OC[C@H]1CCCN1C(=O)[C@@H](CC=C)CC(=O)N(CCO)Cc1ccccc1 | inactive |
| C[C@@H]1CN([C@@H](C)CO)C(=O)c2cccc(NC(=O)c3ccncc3)c2O[C@H]1CN(C)Cc1ccc(-c2ccccc2)cc1 | inactive |
| COc1ccc2c3c([nH]c2c1)[C@@H](CO)N(C[C@]13CN(C1)S(=O)(=O)C)C(=O)C1CCOCC1 | inactive |
| C[C@H](CO)N1C[C@H](C)[C@H](CN(C)S(=O)(=O)c2ccc(Cl)cc2)Oc2c(NC(=O)Nc3ccc(C(F)(F)F)cc3)cccc2C1=O | inactive |
| COc1ccc(CN(C)C[C@@H]2OCCCC[C@@H](C)Oc3ccc(NS(=O)(=O)c4ccc(OC)cc4)cc3C(=O)N([C@@H](C)CO)C[C@H]2C)cc1 | inactive |
| CC1CC2C3CCC4=CC(=O)C=CC4(C)C3(Cl)C(O)CC2(C)C1(OC(=O)c1ccco1)C(=O)CCl (stereo not drawn) | active |
| NC1CCN(Cc2ccccc2)CC1 | inactive |
| C[C@@H]1CN([C@@H](C)CO)C(=O)c2cccc(NC(=O)C3CC3)c2O[C@@H]1CN(C)Cc1ccc(C(=O)O)cc1 | inactive |
| C[C@@H]1CN([C@@H](C)CO)C(=O)c2cccc(NC(=O)c3ccncc3)c2O[C@H]1CN(C)Cc1ccc(C(=O)O)cc1 | inactive |
| CCCNC(=O)Nc1ccc2c(c1)C(=O)N(C)C[C@@H](OC)[C@H](C)CN(Cc1ccc(-c3ccccn3)cc1)[C@H](C)CO2 | inactive |
| O=C(COC(=O)/C=C/c1cn(-c2ccccc2)nc1-c1ccc2c(c1)OCCO2)N[C@H]1CCS(=O)(=O)C1 | inactive |
| O=C(C1=C[C@H](c2ccc(C(F)(F)F)cc2)C[C@H](OCc2ccc(CO)cc2)O1)N1CCN(Cc2ccc3c(c2)OCO3)CC1 | inactive |
| Nc1cc(Cl)ncn1 | inactive |
| COc1ccc2c3c(n(c2c1)C)[C@H](CO)N(C[C@]13CN(C1)C(=O)CN(C)C)C(=O)CN(C)C | inactive |
| C[C@H]1CN([C@@H](C)CO)C(=O)c2cccc(NC(=O)c3ccc(-c4nccs4)cc3)c2O[C@H]1CN(C)C(=O)Nc1ccc(C(F)(F)F)cc1 | inactive |
| C[C@@H]1CN([C@H](C)CO)C(=O)c2cc(NC(=O)c3ccccc3)ccc2O[C@@H](C)CCCCO[C@@H]1CN(C)Cc1ccc(Cl)c(Cl)c1 | inactive |
| COc1ccc2c3c([nH]c2c1)[C@H](CO)N(C[C@]13CCN(CC1)C(=O)Nc1c(noc1C)C)C(=O)Nc1ccc(cc1)F | inactive |
| C[C@@H]1O[C@@H](O[C@H]2[C@H](O)[C@@H](O)[C@H](OC(=O)[C@]34CCC(C)(C)C[C@H]3C3=CC[C@H]5[C@@]6(C)CC[C@H](O[C@@H]7O[C@H](C(=O)O)[C@@H](O)[C@H](O)[C@H]7O)C(C)(C)[C@@H]6CC[C@@]5(C)[C@]3(C)CC4)O[C@@H]2CO)[C@H](O)[C@H](O)[C@H]1O | inactive |
| O=C(N[C@H]1CC=CC[C@H](CC(=O)N(CCO)Cc2ccccc2)C(=O)NCC(c2ccccc2)OC1=O)OCC1c2ccccc2-c2ccccc21 (stereo partly drawn) | inactive |
| O=C(C[C@@H]1C[C@@H]2c3cc(NS(=O)(=O)c4ccccc4)ccc3O[C@@H]2[C@H](CO)O1)NCC(F)(F)F | inactive |

| Structure (SMILES) | cytotoxicity call |
| --- | --- |
| CN1CCCN=C1C=Cc1cccs1.O=C(O)c1cc2ccccc2c(Cc2c(O)c(C(=O)O)cc3ccccc23)c1O | inactive |
| C[C@@H]1CCCCO[C@H](CN(C)C(=O)Nc2ccc(F)cc2)[C@@H](C)CN([C@@H](C)CO)C(=O)c2cc(NC(=O)c3ccccc3)ccc2O1 | inactive |
| Cc1ccc(S(=O)(=O)Nc2ccc3c(c2)CC(=O)N([C@@H](C)CO)C[C@H](C)[C@@H](CN(C)Cc2ccc(C(F)(F)F)cc2)O3)cc1 | active |
| Cc1ccc(S(=O)(=O)Nc2ccc3c(c2)C(=O)N([C@H](C)CO)C[C@H](C)[C@H](CN(C)Cc2ccc(Cl)c(Cl)c2)O3)cc1 | active |
| C[C@H](CCC(=O)NCCS(=O)(=O)O)[C@H]1CC[C@H]2[C@@H]3[C@H](O)C[C@@H]4C[C@H](O)CC[C@]4(C)[C@H]3C[C@H](O)[C@]12C | inactive |
| C[C@@H]1CCCCO[C@@H](CN(C)Cc2ccc(Cl)c(Cl)c2)[C@H](C)CN([C@@H](C)CO)C(=O)c2cc(NC(=O)c3ccccc3)ccc2O1 | active |
| O=C(NC1CC1)[C@@H]1c2ccccc2C(=O)N(Cc2cc(C(F)(F)F)cc(C(F)(F)F)c2)[C@H]1c1ccc(CO)cc1 | inactive |
| O=C(N[C@@H]1CC[C@@H](CC(=O)N2CCOCC2)O[C@H]1CO)c1ccccn1 | inactive |
| C[C@H]1CCCCO[C@H](CN(C)C(=O)Nc2ccccc2)[C@@H](C)CN([C@@H](C)CO)C(=O)c2cc(NC(=O)CCC(F)(F)F)ccc2O1 | inactive |
| C[C@@H]1CCCCO[C@@H](CN(C)S(=O)(=O)c2cccs2)[C@@H](C)CN([C@H](C)CO)C(=O)c2cc(NC(=O)Nc3ccc(C(F)(F)F)cc3)ccc2O1 | inactive |
| c1ccc(C2C3=C(CCCC3)SC3=C2CCCC3)cc1 | inactive |
| C[C@@H]1CN([C@H](C)CO)C(=O)c2cccc(NC(=O)c3cnccn3)c2O[C@@H]1CN(C)CC1CCCCC1 | inactive |
| C[C@@H]1CN([C@H](C)CO)C(=O)c2cccc(NC(=O)C3CC3)c2O[C@H]1CN(C)S(=O)(=O)c1ccc(Cl)cc1 | inactive |
| C[C@@H]1CN([C@@H](C)CO)C(=O)Cc2cc(NC(=O)NC3CCCCC3)ccc2O[C@@H]1CN(C)C(=O)Nc1cccc2ccccc12 | inactive |
| NS(=O)(=O)c1ccccc1 | inactive |
| COc1cccc(CN2C[C@@H](C)[C@H](OC)CN(C)C(=O)c3cc(NS(=O)(=O)c4cn(C)cn4)ccc3OC[C@H]2C)c1 | inactive |
| CCc1nc2ccc(C(=O)N3CCN(S(=O)(=O)CC)CC3)cn2c1N(C)C(=O)c1cccc(OC)c1 | inactive |
| C=CCNC1=C2C[C@H](C)C[C@H](OC)[C@@H](O)[C@H](C)/C=C(\C)[C@H](OC(N)=O)[C@H](OC)/C=C/C=C(\C)C(=O)NC(=CC1=O)C2=O | active |
| CC=C(C)C(=O)OC1C(OC(C)=O)C2(CO)C(O)CC3(C)C(=CCC4C5(C)CCC(OC6OC(C(=O)O)C(OC7OC(CO)C(O)C(O)C7O)C(O)C6OC6OC(CO)C(O)C(O)C6O)C(C)(CO)C5CCC43C)C2CC1(C)C (stereo not drawn) | active |
| CCCCC[C@H]1C[C@H]1C[C@H]1C[C@H]1CCCCCCCC(=O)O | inactive |
| COc1ccccc1C#Cc1ccc2c(c1)O[C@H](CN(C)Cc1cccnc1)[C@@H](C)CN([C@H](C)CO)S2(=O)=O | inactive |
| Cc1noc(C)c1S(=O)(=O)Nc1ccc2c(c1)CC(=O)N([C@H](C)CO)C[C@@H](C)[C@H](CN(C)Cc1ccc(-c3ccccc3)cc1)O2 | inactive |
| COc1ccccc1-c1cccc(-c2nc(C(=O)NCc3ccncc3)cc3c2[C@H](CCO)N([S@@](=O)C(C)(C)C)C3)c1 | active |
| C[C@@H]1CN([C@H](C)CO)C(=O)c2cccc(NC(=O)Nc3ccccc3)c2O[C@H]1CN(C)Cc1ccc(Cl)c(Cl)c1 | inactive |
| C[C@H]1CCCCO[C@@H](CN(C)Cc2ccc(C(=O)O)cc2)[C@@H](C)CN([C@@H](C)CO)C(=O)c2cc(NC(=O)Nc3cccc4ccccc34)ccc2O1 | inactive |

| Structure (SMILES) | cytotoxicity call |
| --- | --- |
| CO[C@@H](C(=O)N(C)C[C@H]1OCc2ccccc2-c2c(n(C)c3ccccc23)C(=O)N([C@H](C)CO)C[C@@H]1C)c1ccccc1 | inactive |
| C=C1C=[N+]([O-])N(c2ccc(C(=O)O)cc2)N1 | inactive |
| C[C@@H]1CN([C@@H](C)CO)C(=O)Cc2cc(NS(=O)(=O)c3cn(C)cn3)ccc2O[C@H]1CN(C)S(=O)(=O)c1ccc(F)cc1 | inactive |
| Clc1ccc(COC(Cn2ccnc2)c2ccc(Cl)cc2Cl)cc1.O=[N+]([O-])O (stereo not drawn) | inactive |
| C[C@H]1CN([C@@H](C)CO)C(=O)c2c(c3ccccc3n2C)-c2ccccc2CO[C@@H]1CN(C)S(=O)(=O)c1ccc(Cl)cc1 | inactive |
| COC(=O)c1cc(S(C)(=O)=O)ccc1OC | inactive |
| C[C@H]1CN([C@@H](C)CO)C(=O)c2cccc(NC(=O)c3ccncc3)c2O[C@H]1CN(C)Cc1ccc(Oc2ccccc2)cc1 | inactive |
| CC(C)NC(=O)Nc1ccc2c(c1)CC(=O)N([C@@H](C)CO)C[C@H](C)[C@H](CN(C)C(=O)NC1CCCCC1)O2 | inactive |
| O=c1[nH]c2ccc(F)cc2[nH]1 | inactive |
| C[C@H]1CN([C@@H](C)CO)C(=O)Cc2cc(NS(=O)(=O)c3ccc(F)cc3)ccc2O[C@H]1CN(C)Cc1ccc(Oc2ccccc2)cc1 | active |
| C[C@@H]1CCCCO[C@H](CN(C)CC2CCCCC2)[C@H](C)CN([C@@H](C)CO)C(=O)c2cc(NS(=O)(=O)c3ccc(Cl)cc3)ccc2O1 | active |
| C[C@@H]1CN([C@H](C)CO)C(=O)CCCn2cc(nn2)CO[C@@H]1CN(C)S(=O)(=O)c1ccc2ccccc2c1 | inactive |
| C[C@H](CO)N1C[C@H](C)[C@H](CN(C)C(=O)NC2CCCCC2)Oc2c(NC(=O)Nc3ccc(C(F)(F)F)cc3)cccc2C1=O | inactive |
| C[C@@H]1CN([C@H](C)CO)C(=O)c2cc(NS(=O)(=O)c3ccc(F)cc3)ccc2O[C@@H](C)CCCCO[C@H]1CN(C)Cc1ccc(C(F)(F)F)cc1 | inactive |
| C[C@@H]1CN([C@H](C)CO)C(=O)c2cccc(NC(=O)Nc3ccc(C(F)(F)F)cc3)c2O[C@@H]1CN(C)Cc1ccc(Cl)c(Cl)c1 | active |
| Cc1noc(C)c1NC(=O)Nc1cccc2c1O[C@@H](CN(C)C(=O)Nc1cccc3ccccc13)[C@@H](C)CN([C@@H](C)CO)C2=O | inactive |
| C=CCOC(=O)[C@H]1[C@@H]2C(=O)O[C@@H](c3ccccc3)[C@@H](c3ccccc3)N2[C@@H](c2ccc(OCCOC(=O)[C@H]3C[C@H]4C(=O)NCC(=O)N4[C@H]3c3ccc(O)cc3)cc2)[C@]12C(=O)Nc1ccc(I)cc12 | inactive |
| Cc1ccc(S(=O)(=O)Nc2ccc3c(c2)CC(=O)N([C@H](C)CO)C[C@@H](C)[C@H](CN(C)Cc2ccc(Oc4ccccc4)cc2)O3)cc1 | active |
| C[C@H](CO)N1C[C@H](C)[C@H](CN(C)Cc2cccc(C(F)(F)F)c2)Oc2ncc(-c3ccccc3)cc2C1=O | inactive |
| C[C@H]1CCCCO[C@H](CN(C)Cc2ccc(Cl)c(Cl)c2)[C@@H](C)CN([C@@H](C)CO)C(=O)c2cc(NC(=O)Cc3ccccc3)ccc2O1 | inactive |
| C[C@@H]1CN([C@H](C)CO)C(=O)c2cc(NS(=O)(=O)c3ccc(Cl)cc3)ccc2O[C@@H]1CN(C)Cc1ccc(Cl)c(Cl)c1 | active |
| C[C@H]1CN([C@@H](C)CO)C(=O)c2cc(NS(=O)(=O)c3ccc(Cl)cc3)ccc2O[C@@H]1CN(C)Cc1ccc(C(F)(F)F)cc1 | active |
| NC(=O)NCC#Cc1ccc2c(c1)[C@]1(C(=O)N2)[C@H](C(=O)O)[C@H]2C(=O)O[C@H](c3ccccc3)[C@H](c3ccccc3)N2[C@@H]1c1ccc(OCCO)cc1 | inactive |
